Results as given in PubChem BioAssay AID1159580 (chemical genetic matrix, 2015).
“And” between values parts separate entries of the source, which are not always exact repeats. Equal entries are not always repeated. The whole screen tested about 5,500 compounds, of which about 2,000 (36%) were called active. Another 18% or so got no clear call; they are omitted. Cut-off read from the data, not from the text of the source: active = normalized growth mostly below about 0.91 (no sharp cut-off); inconclusive = no clear call, values can overlap the other calls; inactive = mostly above about 0.92. Some of the results follow.

Test: chemical genetic growth profiling, strain panel (AID 1159580);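 note: tested at 20 µM; growth read once vehicle control cultures reached saturation at 30 °C; 1 = growth at the plate median or of vehicle wells; lower values mean less growth of the strain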
Conditions: growth OD
[1] = S. cerevisiae deletion strains, locus YAL040C, strain CLN3, active compounds read low
[2] = S. cerevisiae deletion strains, locus YCL061C, strain MRC1 (second series), active compounds read low
[3] = S. cerevisiae deletion strains, locus YDR363W, strain ESC2, active compounds read low
[4] = S. cerevisiae deletion strains, locus YER002W, strain NOP16, active compounds read low
[5] = S. cerevisiae deletion strains, locus YJR075W, strain HOC1, active compounds read low
[6] = S. cerevisiae deletion strains, locus YMR263W, strain SAP30, active compounds read low
[7] = S. cerevisiae deletion strains, locus YMR307W, strain GAS1, active compounds read low
[8] = S. cerevisiae deletion strains, locus YNL153C, strain GIM3, active compounds read low
[9] = S. cerevisiae deletion strains, locus YNL175C, strain NOP13, active compounds read low
[10] = S. cerevisiae deletion strains, locus YNL197C, strain WHI3, active compounds read low
[11] = S. cerevisiae deletion strains, locus YNL224C, strain SQS1, active compounds read low
[12] = S. cerevisiae deletion strains, locus YOR083W, strain WHI5 (second series), active compounds read low

Measured: normalized growth

CNC(=O)Oc1ccc2c(c1)C1(C)CCN(C)C1N2C (stereo unspecified)
inactive: S. cerevisiae deletion strains, locus YAL013W, strain DEP1, active compounds read low 0.999 | [1] 0.99 | S. cerevisiae deletion strains, locus YBR021W, strain FUR4, active compounds read low 1.04 and 1.03 | S. cerevisiae deletion strains, locus YBR229C, strain ROT2, active compounds read low 1 and 1.01 | S. cerevisiae deletion strains, locus YCL029C, strain bik1, active compounds read low 0.991 and 1.01 | [2] 0.978 | S. cerevisiae deletion strains, locus YDL035C, strain GPR1, active compounds read low 1.01 and 1 | S. cerevisiae deletion strains, locus YDL074C, strain BRE1, active compounds read low 1.01 and 1 | S. cerevisiae deletion strains, locus YDL101C, strain DUN1, active compounds read low 0.994 and 0.998 | S. cerevisiae deletion strains, locus YDL134C, strain PPH21, active compounds read low 1.06 and 1 | S. cerevisiae deletion strains, locus YDL185W, strain tfp1, active compounds read low 0.966 and 1.01 | S. cerevisiae deletion strains, locus YDL192W, strain arf1, active compounds read low 1.02 and 1.01 | S. cerevisiae deletion strains, locus YDR101C, strain arx1, active compounds read low 0.98 and 1.01 | S. cerevisiae deletion strains, locus YDR150W, strain NUM1, active compounds read low 1.01 | S. cerevisiae deletion strains, locus YDR162C, strain NBP2, active compounds read low 1.01 and 0.986 | S. cerevisiae deletion strains, locus YDR318W, strain mcm21, active compounds read low 1.02 and 1.01 | [3] 0.964 | S. cerevisiae deletion strains, locus YDR388W, active compounds read low 0.994 and 1.01 | S. cerevisiae deletion strains, locus YDR502C, strain sam2, active compounds read low 0.993 and 0.995 | S. cerevisiae deletion strains, locus YEL061C, strain CIN8, active compounds read low 1 and 1.01 | [4] 0.993 | S. cerevisiae deletion strains, locus YER110C, active compounds read low 0.972 and 1.02 | S. cerevisiae deletion strains, locus YER155C, strain BEM2, active compounds read low 0.995 and 1.01 | S. cerevisiae deletion strains, locus YER167W, strain BCK2, active compounds read low 0.996 and 1.02 | S. cerevisiae deletion strains, locus YGL078C, strain dbp3, active compounds read low 1.01 | S. cerevisiae deletion strains, locus YGL086W, strain mad1, active compounds read low 0.957 and 1.01 | S. cerevisiae deletion strains, locus YGL248W, strain PDE1, active compounds read low 1.02 and 1.01 | S. cerevisiae deletion strains, locus YGR078C, strain PAC10, active compounds read low 1 and 0.991 | S. cerevisiae deletion strains, locus YGR135W, strain pre9, active compounds read low 1.04 and 0.982 | S. cerevisiae deletion strains, locus YGR229C, strain SMI1, active compounds read low 0.977 | S. cerevisiae deletion strains, locus YGR252W, strain gcn5, active compounds read low 1.2 and 0.984 | S. cerevisiae deletion strains, locus YHR030C, strain SLT2, active compounds read low 0.998 and 1.01 | S. cerevisiae deletion strains, locus YHR079C, strain IRE1 (second series), active compounds read low 0.976 and 1.02 | S. cerevisiae deletion strains, locus YHR094C, strain hxt1, active compounds read low 0.991 and 1.01 | S. cerevisiae deletion strains, locus YHR129C, strain ARP1, active compounds read low 1 and 1.02 | S. cerevisiae deletion strains, locus YHR200W, strain rpn10, active compounds read low 0.995 and 1.01 | S. cerevisiae deletion strains, locus YIL066C, strain RNR3, active compounds read low 1 and 1.01 | S. cerevisiae deletion strains, locus YIL073C, strain SPO22, active compounds read low 0.935 and 1.03 | S. cerevisiae deletion strains, locus YIL125W, strain kgd1, active compounds read low 0.995 and 1.02 | S. cerevisiae deletion strains, locus YIR030C, strain dcg1, active compounds read low 1 and 1.02 | S. cerevisiae deletion strains, locus YJL095W, strain BCK1, active compounds read low 1.06 and 1.02 | S. cerevisiae deletion strains, locus YJL134W, strain LCB3, active compounds read low 0.997 and 1 | S. cerevisiae deletion strains, locus YJL168C, strain set2, active compounds read low 0.983 and 1.01 | S. cerevisiae deletion strains, locus YJL187C, strain SWE1 (second series), active compounds read low 1.01 and 1 | S. cerevisiae deletion strains, locus YJR043C, strain POL32, active compounds read low 1.02 and 1.04 | [5] 0.98 and 0.984 and 0.995 | S. cerevisiae deletion strains, locus YKL009W, strain mrt4, active compounds read low 1.02 and 1.04 | S. cerevisiae deletion strains, locus YKL068W, active compounds read low 0.976 and 1 | S. cerevisiae deletion strains, locus YKL085W, strain MDH1 (second series), active compounds read low 0.98 and 1.02 | S. cerevisiae deletion strains, locus YKL085W, strain MDH1, active compounds read low 0.98 and 1.02 | S. cerevisiae deletion strains, locus YKL190W, strain CNB1, active compounds read low 1.01 | S. cerevisiae deletion strains, locus YKR001C, strain vps1, active compounds read low 1 and 1.02 | S. cerevisiae deletion strains, locus YLR039C, strain RIC1, active compounds read low 1.11 and 1.07 | S. cerevisiae deletion strains, locus YLR058C, strain SHM2, active compounds read low 1.02 and 1.01 | S. cerevisiae deletion strains, locus YLR102C, strain apc9, active compounds read low 0.974 and 1.02 | S. cerevisiae deletion strains, locus YLR262C, strain YPT6, active compounds read low 1.14 and 1.01 | S. cerevisiae deletion strains, locus YLR268W, strain sec22, active compounds read low 0.995 and 0.998 | S. cerevisiae deletion strains, locus YLR330W, strain CHS5, active compounds read low 1 and 1.01 | S. cerevisiae deletion strains, locus YLR342W, strain FKS1 (second series), active compounds read low 1.03 and 1.05 | S. cerevisiae deletion strains, locus YLR371W, strain rom2, active compounds read low 0.979 and 1.02 | S. cerevisiae deletion strains, locus YLR418C, strain cdc73, active compounds read low 1 and 0.92 | S. cerevisiae deletion strains, locus YML016C, strain PPZ1, active compounds read low 0.99 and 1.01 | S. cerevisiae deletion strains, locus YML032C, strain rad52, active compounds read low 1.04 and 1.02 | S. cerevisiae deletion strains, locus YML124C, strain tub3, active compounds read low 0.992 and 1 | S. cerevisiae deletion strains, locus YMR078C, strain ctf18, active compounds read low 0.981 and 1.02 | S. cerevisiae deletion strains, locus YMR223W, strain ubp8, active compounds read low 1.03 and 1.02 | [6] 0.983 and 0.988 | [7] 1 and 1.24 and 1.1 | S. cerevisiae deletion strains, locus YNL067W, strain RPL9B, active compounds read low 0.993 and 1 | S. cerevisiae deletion strains, locus YNL128W, strain TEP1, active compounds read low 0.977 and 0.975 | [8] 1 | [9] 1.01 | [10] 1 | [11] 0.999 | S. cerevisiae deletion strains, locus YNL233W, strain BNI4, active compounds read low 0.999 and 0.995 | S. cerevisiae deletion strains, locus YNL250W, strain rad50, active compounds read low 0.94 and 1.02 | S. cerevisiae deletion strains, locus YNL271C, strain bni1, active compounds read low 0.994 and 1.02 | S. cerevisiae deletion strains, locus YNL298W, strain CLA4, active compounds read low 0.993 and 1.02 | S. cerevisiae deletion strains, locus YNL307C, strain MCK1, active compounds read low 0.989 and 1.01 | S. cerevisiae deletion strains, locus YNL322C, strain KRE1, active compounds read low 0.961 and 0.998 and 1.01 | S. cerevisiae deletion strains, locus YNR052C, strain pop2, active compounds read low 1.01 and 1.02 | S. cerevisiae deletion strains, locus YOL006C, strain TOP1, active compounds read low 0.949 and 0.93 | S. cerevisiae deletion strains, locus YOL012C, strain htz1 1.18 and 1.01 | S. cerevisiae deletion strains, locus YOL147C, strain pex11, active compounds read low 0.995 and 1.01 | S. cerevisiae deletion strains, locus YOR061W, strain CKA2, active compounds read low 1 and 1.01 | S. cerevisiae deletion strains, locus YOR069W, strain VPS5, active compounds read low 0.996 and 1.01 | [12] 1.01 | S. cerevisiae deletion strains, locus YOR136W, strain idh2, active compounds read low 0.979 and 1.01 | S. cerevisiae deletion strains, locus YOR144C, strain elg1, active compounds read low 1 and 1.01 | S. cerevisiae deletion strains, locus YOR184W, strain ser1, active compounds read low 1.05 and 1.06 | S. cerevisiae deletion strains, locus YOR316C, strain cot1, active compounds read low 0.988 and 1.02 | S. cerevisiae deletion strains, locus YPL055C, strain LGE1, active compounds read low 0.987 | S. cerevisiae deletion strains, locus YPL241C, strain CIN2, active compounds read low 1.01 | S. cerevisiae deletion strains, locus YPR119W, strain clb2, active compounds read low 0.984 and 1.01 | S. cerevisiae deletion strains, locus YPR141C, strain kar3, active compounds read low 0.981 and 1.02 | S. cerevisiae deletion strains, locus YPR163C, strain tif3, active compounds read low 0.992 and 1.01 | S. cerevisiae deletion strains, locus YPR167C, strain met16, active compounds read low 0.999 and 1.02 | S. cerevisiae deletion strains, strain wtn01, active compounds read low 0.962 and 1 | S. cerevisiae strains, strain wild type, active compounds read low 1.01

NC(N)=NN=Cc1c(Cl)cccc1Cl
inactive: [1] 0.994 | [2] 0.999 | [3] 1.01 | [4] 1.01 | [5] 1.01 | [6] 1 | [7] 1.01 | [8] 0.999 | [9] 1.02 | [10] 1 | [11] 1.01 | [12] 1.01
